Rows were chosen to be rich in hits. Some 1% of all compounds tested hit in one or more screens of this group.
BAP1 block: human BAP1 deubiquitinase inhibition | 0.48% of 72,000 active | AID 436 | recombinant BAP1, Ub-AMC hydrolysis fluorescence kinetic; hits give low values | calls only at 20 µM;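 active = activity remaining at or below 50% of control, provided the compound also passes the data quality filters; inactive = the rest, including low values that fail the filters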;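 also: 100% = DMSO wells rate and 0% = substrate alone blank rate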
TNAP act DEA: human TNAP activation, intermediate phosphate acceptor | 64,000 tested, under 10 active | activation factor at 20 µM | AID 813 | P05186 | purified TNAP, CDP-star luminescence, 100 mM DEA, 30 min; hits give high values; scale: 0 levamisole-inhibited, 1 vehicle-only enzyme;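 active = activation factor of at least 2 at 20 µM, relative to controls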
Cdc25B inh: inhibitors of human Cdc25B phosphatase | inhibition, %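 (compounds tested at 10 µM final in the well)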 | P30305 | 0.1% of 65,000 active | recombinant Cdc25B, OMFP fluorescence Ex485/Em525 | AID 368; in the data active = inhibition above about 50%
Ec RNAP inh: Escherichia coli RNA polymerase inhibition; inhibition, %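 (tested at 10 µM)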; AID 559; P0A8V2; 0.2% of 62,000 active; E. coli RNA polymerase, fluorescence transcription assay; in the data active = inhibition above about 20%;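 also: 0% = enzyme without compound and 100% = no enzyme blank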
HePTP inhibitor: blocks human HePTP tyrosine phosphatase; inhibition, % at 20 µM; recombinant HePTP phosphatase activity, OD absorbance; 0.64% of 110,000 active; P35236; AID 521; in the data active = inhibition above about 50%;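 also: plate controls were vehicle for no effect and reference inhibitor for full effect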
MKP-1 inh: inhibitors of human MKP-1 phosphatase. recombinant MKP-1, OMFP hydrolysis fluorescence. inhibition, %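 (compounds tested at a single concentration somewhere between 10 and 100 µM)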. 0.15% of 65,000 active;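 active = inhibition above about 50%, limit read from the data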;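 also: 0% = DMSO max control wells and 100% = wells with enzyme stopped by NaOH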
Target sequence (P28562 whole entry, looked up): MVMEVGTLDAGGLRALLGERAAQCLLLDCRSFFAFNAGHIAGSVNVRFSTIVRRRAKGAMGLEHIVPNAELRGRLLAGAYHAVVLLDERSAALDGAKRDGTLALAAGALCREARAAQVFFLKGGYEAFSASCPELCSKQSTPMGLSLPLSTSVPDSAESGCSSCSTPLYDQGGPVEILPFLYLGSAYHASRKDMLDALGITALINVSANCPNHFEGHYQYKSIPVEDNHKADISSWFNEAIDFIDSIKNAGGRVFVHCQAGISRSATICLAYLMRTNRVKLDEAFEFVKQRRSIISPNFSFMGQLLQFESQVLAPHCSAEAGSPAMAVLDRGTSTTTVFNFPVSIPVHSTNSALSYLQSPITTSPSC
Starred values were filed as active, the others as inactive; i = inactive; . = not tested or not shown; + = active, no number.

SMILES	BAP1 block	TNAP act DEA	Cdc25B inh	Ec RNAP inh	HePTP inhibitor	MKP-1 inh
N#Cc1c(NC(=O)CSc2ncnc3c2cnn3-c2ccccc2Cl)sc2c1CCCC2	+	0.9	-10.5	5.0	1.0	5.2
CCN1C(=O)/C(=C\c2ccc(-c3ccccc3C(=O)OC)o2)SC1=S	.	.	.	.	6.6	.
Cc1ccc(/C=C2\SC(=O)N(CCC(=O)NNC(=O)c3cccc(Cl)c3)C2=O)cc1	.	.	.	.	-1.6	.
CCC(Oc1ccccc1)C(=O)Nc1ccc(S(N)(=O)=O)cc1 (stereo not drawn)	.	.	.	.	0.6	.
CC(=O)Nc1c(C)ccc2c1C(C)CC21CCCC1 (stereo not drawn)	.	.	.	.	104.2*	.
O=c1c(-c2ccc(O)cc2)coc2cc(O)ccc12	+	.	.	.	.	.
CC(C)(C)C1CCc2c(sc(NC(=O)C3CCCCC3C(=O)O)c2C(N)=O)C1 (stereo not drawn)	.	.	.	.	6.2	.
CCCSc1nc2c(cnn2-c2ccc(F)cc2)c(=O)[nH]1	i	0.9	3.7	6.5	-3.9	12.2
O=C1NN(c2ccc(F)cc2)C(=O)/C1=C\c1ccc(-c2cccc(C(=O)O)c2)o1	.	.	.	.	102.4*	.
CCOC(=O)C1=C(c2ccccc2)OC(N)=C(C#N)C1C(C)C (stereo not drawn)	i	1	-13.3	39.7*	-3.3	0.2
COc1ccc(C)cc1NC(=O)CCC1CCCC1	.	.	.	.	103.6*	.
Cc1onc(-c2ccccc2)c1C(=O)N1CCN(c2ccc(Cl)cc2)CC1	.	.	.	.	104.2*	.
O=C(O)c1ccc2c(c1)C(=O)N(c1ccc(-c3nnc(-c4ccccc4)o3)cc1)C2=O	.	.	.	.	101.9*	.
CCC1=NN2C(=N)/C(=C/c3ccc(-c4ccc(C(=O)O)cc4)o3)C(=O)N=C2S1	.	.	.	.	57.3*	.
CCn1nc(C)c(Oc2ccccc2O)c1C	i	0.9	-2.7	1.5	7.9	7.5
O=C(O)CCN1C(=O)/C(=C/c2ccc(-c3ccccc3[N+](=O)[O-])o2)SC1=S	.	.	.	.	69.7*	.
CC(=O)Nc1c(Br)cc(C23CC4CC(CC(C4)C2)C3)cc1Br	.	.	.	.	-13.5	.
Cc1ccc(S(=O)(=O)/N=C2/C=C(N3CCOCC3)C(=O)c3ccccc32)cc1	.	.	.	.	-18.0	.
COc1cccc(OCCOc2c(Cl)cc(/C=c3\sc4nc5ccccc5n4c3=O)cc2OC)c1	.	.	.	.	-5.4	.
O=C(Nc1ccc2oc(-c3ccccc3F)nc2c1)c1cccc([N+](=O)[O-])c1	.	.	.	.	99.2*	.
Cc1ccccc1NCC(=O)N/N=C\c1ccc(-c2cccc(Cl)c2)o1	.	.	.	.	9.5	.
O=[N+]([O-])c1cc(C(F)(F)F)ccc1NCCNC(=S)Nc1ccc(Cl)cc1	.	.	.	.	103.9*	.
CCOC(=O)c1ccc(NC(=O)CCc2c[nH]c3ccccc23)cc1	i	.	.	.	.	.
CN(C1=NC(=O)S/C1=C\c1ccc([N+](=O)[O-])cc1)c1ccc(O)cc1	.	.	.	.	55.8*	.
CC1=CC(C)(C)Nc2ccc(C)cc21	.	1	5.4	4.5	-11.4	-5.2
SMILES	BAP1 block	TNAP act DEA	Cdc25B inh	Ec RNAP inh	HePTP inhibitor	MKP-1 inh
O=C(O)c1cccc(-c2ccc(C=C3C(=O)c4ccccc4C3=O)o2)c1	.	.	.	.	98.4*	.
Cc1ccccc1-c1coc2cc(O)ccc2c1=O	.	0.9	-6.5	0.6	9.4	4.7
CCn1nc(C)c(Cc2c(C)nn(CC)c2C)c1C	.	.	.	.	103.9*	.
COC(=O)c1sc2ccccc2c1N	.	0.9	-8.2	-3.6	3.5	2.9
O=C(CSc1ccc(C(F)(F)F)cc1[N+](=O)[O-])Nc1ccccc1	.	.	.	.	105.1*	.
O=C1CSC(c2cn(-c3ccccc3)nc2-c2ccc(Cl)cc2)N1Cc1ccccc1 (stereo not drawn)	.	.	.	.	-13.1	.
CC(=O)NC1=NC(=O)/C(=C\c2ccc(I)o2)S1	.	.	.	.	101.9*	.
O=C(CSc1nc2c(cnn2-c2ccccc2)c(=O)[nH]1)c1ccc(Cl)cc1	.	0.9	35.0	12.0	8.0	56.3*
COCCn1nnnc1C(C(C)C)N(Cc1ccccc1)Cc1cc2cc(OC)ccc2[nH]c1=O (stereo not drawn)	i	0.9	2.1	6.4	8.8	40.8
O=C1NN(c2ccccc2)C(=O)/C1=C/c1cccn1-c1ccc([N+](=O)[O-])cc1	.	.	.	.	102.8*	.
CCOC(=O)c1cnc(SCC(=O)Nc2cc(OC)cc(OC)c2)nc1N	i	0.9	3.5	9.8	8.2	-5.6
O=C(CN1C(=O)/C(=C/c2ccccc2Cl)SC1=S)N1CCOCC1	.	.	.	.	-11.7	.
CCOc1ccc(NC(=O)Cn2nnc(-c3ccccc3NC(=O)C3CC3)n2)cc1	i	0.8	8.2	23.7*	-1.5	-17.0
Cc1ccc(C)n1-c1ccc(OCC(=O)O)cc1	i	.	.	.	104.0*	.
CCCCOc1ccccc1NC(=O)c1ccc(C(C)(C)C)cc1	.	.	.	.	-6.5	.

Compound activity: PubChem BioAssay, several laboratories
